Laboratory results from PubChem BioAssay (NCI).
This is part of a sample that, as a whole, favours compounds with a hit. Of some 83,000 tested, about 20% had one in any assay.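 Single-dose data. Exposure time 48 hours. Values below 10 considered active.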 Calls of active or inactive are those of the source.

Tested on: A549/ATCC NSCLC
Experiment: NCI-60 one-dose screen, 48 h (100 = growth as untreated, 0 = no growth, -100 = all killed)
Conditions: 10 µM unless noted

| Compound | growth |
| --- | --- |
| CCCc1[nH]c(-c2cc(N)ccc2Cl)c2c1C(=O)CCCC2 | 91.9% (inactive) |
| O=C(CSc1nnc(-c2ccc(Cl)cc2)n1-c1ccccc1)Nc1ccccc1Cl | 30.4% (inactive) |
| CN(C)S(=O)(=O)c1ccc(-c2nc(C(Cl)Cl)nc3cc(-c4ccc(F)cc4)nn23)cc1 | 7.5% (active) |
| C1=CC(c2nn3c(-c4ccccc4)nnc3s2)=Cc2ccccc2O1 | 89.7% (inactive) |
| COc1ccccc1N1CCN(C2=C(Cl)C(=O)c3ncccc3C2=O)CC1 | 112% (inactive) |
| O=C(COc1ccc(/C=C2\C(=O)Nc3ccc(F)cc32)cc1)Nc1ccccc1 | 96.7% (inactive) |

Tested on: 786-0 renal
Experiment: as above
Conditions: 10 µM unless noted

| Compound | growth |
| --- | --- |
| NC(=O)n1c(=O)n(-c2cccc(C(F)(F)F)c2)c(=O)c2cc(-c3ccc(F)cc3F)ccc21 | 45% (inactive) |
| Cn1c(SCC(=O)c2ccco2)nc2ccccc2c1=O | 110% (inactive) |
| C=C(C)[C@@H]1CC[C@]2(C(=O)O)CC[C@]3(C)[C@H](CC[C@@H]4[C@@]5(C)C/C(=C/c6ccccn6)C(=O)C(C)(C)[C@@H]5CC[C@]43C)[C@@H]12 | 51.1% (inactive) |
| CCc1cc2c(cc1Cl)nc1c(=O)[nH]c(=O)nc-1n2CCOCC(C)(C)C | 81.1% (inactive) |
| O=C(Nc1ccc(N2CCOCC2)cc1)Nc1ccc2c(ccn2C(=O)c2cccc(F)c2)c1 | 28.4% (inactive) |
| C#CCOc1cccc(-c2nc(N)nc(Nc3ccccc3SSc3ccccc3Nc3nc(N)nc(-c4cccc(OCC#C)c4)n3)n2)c1 | 96.9% (inactive) |
| CN1CCN(Cc2ccc(NC(=O)c3cncc(C#Cc4cnc5ccc(OCCCS(C)(=O)=O)nn45)c3)cc2C(F)(F)F)CC1 | -16% (active) |
| CNC(=O)c1cc(-n2ccc3cc(NC(=O)Nc4ccc(N5CCN(C)CC5)c(C(F)(F)F)c4)ccc32)ccn1 | -13.7% (active) |
| Nc1cc(C(=O)N/N=C\c2ccc(OC(F)F)c(OC3CCCC3)c2)nn1CC(O)c1ccccc1 (centres undefined) | 107% (inactive) |
| CNC(=O)Nc1ccc(Nc2cc(-c3ccc(-n4cccn4)cc3)[nH]n2)c(C)c1 | 111% (inactive) |
| Cc1nc(/N=C(N)/N=C(\N)c2cccc(Br)c2)sc1C | 75.2% (inactive) |
| Brc1cccc(-c2cc(-c3ccc4c(c3)OC=CO4)[nH]n2)c1 | 70.4% (inactive) |
| Cc1ccc2c(n1)C(=O)C(Cl)=C(Nc1ccc(C)c(C)c1)C2=O | 104% (inactive) |
| CN1CCN(Cc2ccc(NC(=O)c3cncc(C#Cc4cnc5ccc(N)nn45)c3)cc2C(F)(F)F)CC1 | 50.1% (inactive) |
| O=C1[C@@H]2Cc3c([nH]c4ccccc34)[C@@H](c3ccc(Cl)cc3)N2C(=O)CN1C1CCN(Cc2ccccc2)CC1 | 67% (inactive) |
| CN1CCN(c2ccc(C(=O)/C=C/c3cc(F)cc(C(F)(F)F)c3)cc2)CC1 | 89.7% (inactive) |
| CCCc1cc2cc(-n3nc(CC)c4c3CC(C)(C)CC4=O)cc(NC3CCC(O)CC3)c2c(=O)[nH]1 (centres undefined) | -12.4% (active) |
| O=C1[C@@H]2Cc3c([nH]c4ccccc34)[C@H](c3ccc(Br)cc3)N2C(=O)CN1C1CCN(Cc2c(Cl)cccc2Cl)CC1 | 99.8% (inactive) |
| CC1(C)CC[C@]2(C(=O)NCCCCCCN(CCCN)CCCN)CC[C@]3(C)C(=CC[C@@H]4[C@@]5(C)CC[C@H](O)C(C)(C)[C@@H]5CC[C@]43C)[C@@H]2C1 | 91.5% (inactive) |
| N#Cc1c(-c2cccs2)cc(-c2cnccn2)nc1SCC(=O)N/N=C/c1ccccc1 | 17.9% (inactive) |
| Cc1ccc(S(=O)(=O)NCCCNc2nccc(-c3[nH]c(-c4ccccc4)nc3-c3ccc(F)c(O)c3)n2)cc1 | 104% (inactive) |
| COc1ccc2c(c1)c(-c1nc(N)nnc1-c1c[nH]c3ccccc13)cn2C | 54.5% (inactive) |
| COC(=O)c1ccc(NC2=C(Cl)C(=O)c3nc(C)ccc3C2=O)cc1 | 85.7% (inactive) |
| N#Cc1c(-c2cccs2)cc(-c2cnccn2)nc1SCC(=O)N/N=C/c1ccncc1 | 104% (inactive) |
| Cc1ccc2c(n1)C(=O)C(Cl)=C(Nc1cccc(C(F)(F)F)c1)C2=O | 85.8% (inactive) |
| C#CCN(C)CCCOc1ccc(NCc2ccc(/C=C/C(=O)NO)cc2)cc1Cl | -2.14% (active) |
| CC1=C(SCC(=O)OCCCCCC(C)C)C(=O)c2ccccc2C1=O | 99.9% (inactive) |
| Cc1ccc2c(n1)C(=O)C(Cl)=C(Nc1ccc(C#N)cc1)C2=O | 80.4% (inactive) |
